Measurements reported in the supplement of paper PMC6897291.

System: U-2932
Assay: growth inhibition by drug alone (1 - RLU/untreated control) (fraction); higher = stronger inhibition
Settings: 177Lu-lilotomab satetraxetan 0 ug/ml
Description: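 U-2932 ABC-DLBCL cells were pretreated or not for 18 h with 1 ug/ml 177Lu-lilotomab satetraxetan (600 MBq/mg), washed and seeded (3000 cells/well) on 384-well plates pre-printed with the Selleck Cambridge Cancer Compound library. Viability was read by RealTime-Glo luminescence on days 3-6 after seeding. Effect = 1 - RLU/mean RLU of the 48 untreated no-drug control wells per plate; Bliss score = (M-E)/(1-Fa), with E the expected Bliss-additive effect.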

## CC(C)[C@]12O[C@H]1[C@@H]1O[C@]13[C@]1(O[C@H]1C[C@H]1C4=C(CC[C@@]13C)C(=O)OC4)[C@@H]2O [Triptolide]
10 nM, time (day): 3
  growth inhibition by drug alone: 0.345
10 nM, time (day): 4
  growth inhibition by drug alone: 0.52
10 nM, time (day): 5
  growth inhibition by drug alone: 0.63
10 nM, time (day): 6
  growth inhibition by drug alone: 0.677
1000 nM, time (day): 3
  growth inhibition by drug alone: 0.959
1000 nM, time (day): 4
  growth inhibition by drug alone: 0.971
1000 nM, time (day): 5
  growth inhibition by drug alone: 0.978
1000 nM, time (day): 6
  growth inhibition by drug alone: 0.982

## C[C@]12CCC(=O)C(O)=C1CC[C@@H]1[C@@H]2CC[C@]2(C)C(=O)CC[C@@H]12 [Formestane]
10 nM, time (day): 3
  growth inhibition by drug alone: -0.0202
10 nM, time (day): 4
  growth inhibition by drug alone: -0.0416
10 nM, time (day): 5
  growth inhibition by drug alone: -0.00849
10 nM, time (day): 6
  growth inhibition by drug alone: 0.0511
1000 nM, time (day): 3
  growth inhibition by drug alone: -0.0617
1000 nM, time (day): 4
  growth inhibition by drug alone: -0.0526
1000 nM, time (day): 5
  growth inhibition by drug alone: -0.0433
1000 nM, time (day): 6
  growth inhibition by drug alone: 0.0231

## CCC1(c2ccc(N)cc2)CCC(=O)NC1=O (stereo not given) [Aminoglutethimide (Cytadren)]
10 nM, time (day): 3
  growth inhibition by drug alone: 0.0306
10 nM, time (day): 4
  growth inhibition by drug alone: -0.0299
10 nM, time (day): 5
  growth inhibition by drug alone: -0.152
10 nM, time (day): 6
  growth inhibition by drug alone: -0.107
1000 nM, time (day): 3
  growth inhibition by drug alone: -0.0187
1000 nM, time (day): 4
  growth inhibition by drug alone: -0.0577
1000 nM, time (day): 5
  growth inhibition by drug alone: -0.161
1000 nM, time (day): 6
  growth inhibition by drug alone: -0.122

## CN(C)CCN(C)CCc1ccc(Cl)c(Cl)c1
10 nM, time (day): 3
  growth inhibition by drug alone: -0.0253
10 nM, time (day): 4
  growth inhibition by drug alone: -0.0155
10 nM, time (day): 5
  growth inhibition by drug alone: 0.000169
10 nM, time (day): 6
  growth inhibition by drug alone: 0.0547
1000 nM, time (day): 3
  growth inhibition by drug alone: -0.0569
1000 nM, time (day): 4
  growth inhibition by drug alone: -0.0395
1000 nM, time (day): 5
  growth inhibition by drug alone: -0.0761
1000 nM, time (day): 6
  growth inhibition by drug alone: -0.214

## N[C@@H](Cc1ccc(N(CCCl)CCCl)cc1)C(=O)O [Melphalan]
10 nM, time (day): 3
  growth inhibition by drug alone: 0.0288
10 nM, time (day): 4
  growth inhibition by drug alone: 0.0447
10 nM, time (day): 5
  growth inhibition by drug alone: -0.0175
10 nM, time (day): 6
  growth inhibition by drug alone: -0.0774
1000 nM, time (day): 3
  growth inhibition by drug alone: -0.0212
1000 nM, time (day): 4
  growth inhibition by drug alone: 0.00786
1000 nM, time (day): 5
  growth inhibition by drug alone: -0.0265
1000 nM, time (day): 6
  growth inhibition by drug alone: -0.169
